Values joined by “and” are separate entries in the source; they are usually repeats but may differ in a detail not shown here. Equal entries are not always repeated. ± gives the standard deviation of the averaged measurements.
What was measured:
DLD1 [1] = assay: cell viability (CellTiter-Glo) relative to plate median (fraction of plate median); higher = more viable cells; conditions: 5 µM; treatment time 24 h; reporter: 7TFP
Method in brief: (§1)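 On parallel plates, a Tecan F500 reader recorded either firefly luciferase or CellTiterGlo luminescence. The plates held colorectal cancer cells stably transduced with lentiviral TCF/Wnt firefly luciferase reporters (7TFP or TCF4/Wnt), seeded in 384-well format and treated 24 h later with library compounds at a final 5 µM for 24 h. Per-well signals were normalised to the plate median (webcellHTS2, additive, no log transformation), and two independent replicates were averaged.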

HCT116 = assay: as above; conditions: 5 µM; treatment time 24 h; reporter: TCF4/Wnt
Method in brief: as §1

SW480 [2] = assay: as above; conditions: 5 µM; treatment time 24 h; reporter: 7TFP
Method in brief: as §1

DLD1 [3] = assay: TCF/Wnt firefly luciferase reporter signal relative to plate median (fraction of plate median); higher = higher Wnt reporter signal; conditions: 5 µM; treatment time 24 h; reporter: 7TFP
Method in brief: as §1

SW480 [4] = assay: as above; conditions: 5 µM; treatment time 24 h; reporter: 7TFP
Method in brief: as §1

Row | SMILES | cell viability (DLD1 [1]) | cell viability (HCT116) | cell viability (SW480 [2]) | TCF/Wnt firefly luciferase reporter signal (DLD1 [3]) | TCF/Wnt firefly luciferase reporter signal (SW480 [4])
1 | C1CCN2C[C@@H]3C[C@@H](CN4CCCC[C@@H]34)[C@H]2C1 | 1.08 ± 0.12 | 1.04 ± 0.021 | 1.05 ± 0.021 | 1.16 | 0.948 ± 0.053
2 | OCC(O)C(O)C(O)CO (stereo not given) | 0.921 and 1.07 | 0.918 and 1.01 | 0.905 and 0.944 | 1.02 and 1.01 | 1.06 and 1.04
3 | CC(=O)Nc1nnc(S(N)(=O)=O)s1 | 0.981 ± 0.055 | 0.907 ± 0.11 | 0.989 ± 0.016 | 0.865 ± 0.044 | 1.09 ± 0.092
4 | CCCCC[C@H](CC(=O)O)C(=O)O | 0.996 ± 0.091 | 0.953 ± 0.095 | 0.974 ± 0.03 | 1.15 ± 0.085 | 1.03 ± 0.021
5 | CC1(C)C(=O)C=C[C@]2(C)[C@H]3CC[C@@]4(C)[C@H](c5ccoc5)OC(=O)[C@H]5O[C@]54[C@]3(C)C(=O)C[C@@H]12 | 1.02 | 0.974 ± 0.023 | 0.97 ± 0.033 | 0.871 ± 0.093 | 0.978 ± 0.025
6 | C#C[C@]1(OC(C)=O)CC[C@H]2[C@@H]3CCC4=CC(=NO)CC[C@@H]4[C@H]3CC[C@@]21CC (mixture of isomers) | 1 ± 0.057 | 1.025 ± 0.0071 | 0.98 ± 0.025 | 1.055 ± 0.0071 | 0.97 ± 0.04
7 | NCCS(=O)(=O)O | 1.04 ± 0.021 | 1.01 ± 0.061 | 0.978 ± 0.02 | 0.9735 ± 0.00071 | 1 ± 0.037
8 | COc1cc(O)c(C(=O)c2ccccc2)cc1O | 0.889 ± 0.07 | 0.84 ± 0.17 | 1.07 ± 0.15 | 0.891 ± 0.28 | 0.845 ± 0.12
9 | CC(C)CCCC(C)N (stereo not given) | 0.99 ± 0.012 | 0.929 ± 0.031 | 0.9345 ± 0.0092 | 0.875 ± 0.03 | 0.9465 ± 0.0078
10 | CC1=C(/C=C/C(C)=C/C=C/C(C)=C/CO)C(C)(C)CCC1 | 0.974 ± 0.079 | 1.15 ± 0.042 | 1.04 ± 0.042 | 1.14 ± 0.042 | 1.04 ± 0.057
11 | CCC(=O)C1(C)OC1C(C)CC(C)C1OC(=O)CC2(O)CC=C(C)C(O2)/C(C)=C/CCCC(OC2CC(OC(N)=O)C(O)C(C)O2)/C=C/C(C)C(O)C1C (stereo not given) [Irumamycin] | 1.07 ± 0.099 | 1.04 ± 0.035 | 1 ± 0.025 | 1.07 ± 0.078 | 1.02 ± 0.034
12 | Nc1cc(N2CCCCC2)nc(N)[n+]1[O-] | 1.01 ± 0.047 | 0.972 ± 0.054 | 1 ± 0.04 | 1.04 ± 0.11 | 0.943 ± 0.062
13 | CC[C@]1(O)C[C@@H]2CN(CCc3c([nH]c4ccccc34)[C@@](C(=O)OC)(c3cc4c(cc3OC)N(C)[C@H]3[C@@](O)(C(=O)OC)[C@H](OC(C)=O)[C@]5(CC)C=CCN6CC[C@]43[C@@H]65)C2)C1 | 0.879 ± 0.16 | 0.477 ± 0.019 | 1.1 ± 0.035 | 0.803 ± 0.15 | 0.867 ± 0.2
14 | C=C(C)[C@@H]1C[C@H]2O[C@](O)(C/C(C)=C\C(=O)/C=C(/C)C[C@@H]3OC(=O)[C@]24O[C@@H]34)[C@H]1O [bipinnatolide F] | 1.02 ± 0.028 | 0.943 ± 0.018 | 0.94 ± 0.074 | 1.01 ± 0.059 | 0.994 ± 0.023
15 | CCN(CC)CCCC(C)Nc1ccnc2cc(Cl)ccc12 (stereo not given) | 1.05 ± 0.096 | 1.04 ± 0.12 | 1.05 ± 0.028 | 0.974 ± 0.024 | 1.045 ± 0.0071
16 | Cn1cnc([N+](=O)[O-])c1Sc1ncnc2[nH]cnc12 | 0.95 ± 0.018 | 1.02 ± 0.054 | 1.13 ± 0.057 | 1.03 ± 0.078 | 0.965 ± 0.034
17 | C=C1C2CC[C@@]3(C)[C@H](c4ccoc4)OC(=O)C[C@]13O[C@H]1CC(=O)C(C)(C)[C@H](C(O)C(=O)OC)[C@@]21C (stereo not given in full) | 0.97 ± 0.042 | 1.01 ± 0.087 | 0.991 ± 0.055 | 1.02 ± 0.11 | 1.02 ± 0.047
18 | c1ccc(CN(CC2=NCCN2)c2ccccc2)cc1 | 0.9805 ± 0.0092 | 1.03 ± 0.055 | 1.08 ± 0.021 | 1.18 ± 0.05 | 1.06 ± 0.096
19 | CCOC(=O)[N-]c1c[n+](N2CCOCC2)no1 | 1.065 ± 0.0071 | 1.01 ± 0.089 | 1.02 ± 0.035 | 0.984 ± 0.037 | 1.11 ± 0.078
20 | CC(C)c1c(O)ccc2c1CC[C@H]1C(C)(C)CCC[C@]21C | 1.16 ± 0.12 | 1 ± 0.13 | 1.03 ± 0.076 | 0.855 ± 0.11 | 0.996 ± 0.035
21 | CCC(=O)O[C@]1(C(=O)CCl)[C@@H](C)C[C@H]2[C@@H]3CCC4=CC(=O)C=C[C@]4(C)[C@@]3(F)[C@@H](O)C[C@@]21C | 1.03 ± 0.035 | 0.9775 ± 0.0078 | 1.01 ± 0.035 | 0.896 ± 0.27 | 0.893 ± 0.027
22 | C=C1c2cccc(O)c2C(=O)C2=C(O)[C@]3(O)C(=O)C(C(N)=O)=C(O)[C@@H](N(C)C)[C@@H]3[C@@H](O)[C@H]12 | 0.968 ± 0.0014 | 0.928 ± 0.13 | 0.969 ± 0.073 | 1.06 ± 0.26 | 1.11 ± 0.064
23 | O=C(O)c1ccccc1Nc1ccccc1 | 1.08 ± 0.15 | 1.03 ± 0.14 | 1.04 ± 0.057 | 1.09 ± 0.099 | 0.911 ± 0.17
24 | CC(=O)OC/C=C(\C)CC/C=C(\C)CC/C=C(\C)CC/C=C(\C)CC/C=C(\C)CC/C=C(\C)CC/C=C(\C)CC/C=C(\C)CCC=C(C)C | 1.04 ± 0.042 | 0.96 ± 0.085 | 1.06 ± 0.028 | 0.807 ± 0.072 | 1.02 ± 0.057
25 | C1CCC(C(CC2CCCCN2)C2CCCCC2)CC1 (stereo not given) | 1.05 ± 0.05 | 0.983 ± 0.052 | 1.12 ± 0.021 | 0.971 ± 0.013 | 1.03
26 | O=C1NC(Cc2ccc(O)cc2)C(=O)N2CCCC12 (stereo not given) [Cyclo(tyrosylprolyl)] | 0.935 ± 0.0085 | 0.928 ± 0.023 | 0.9425 ± 0.0021 | 0.768 ± 0.15 | 0.959 ± 0.028
27 | COc1ccc(NS(=O)(=O)c2ccc(N)cc2)nn1 | 0.99 ± 0.057 | 1.09 ± 0.042 | 1.02 ± 0.032 | 1.12 ± 0.19 | 0.914 ± 0.14
28 | Cc1cnc(NC(=O)C2=C(O)c3ccccc3S(=O)(=O)N2C)s1 | 1.01 ± 0.04 | 1.05 ± 0.078 | 0.995 ± 0.079 | 1.02 ± 0.031 | 1.03 ± 0.044
